Experimental data taken from the supplement of paper PMC3334620.
Whole data set: some 33,000 sequences, median “E-score (-0.5 to 0.5)” near -0.013, cut for the highest 2% near 0.3. The sample holds the highest values, similar sequences and a random draw of the others, so the mix is not that of the screen.

Target: T1, Msn1 (UniProt P22148)
T1 sequence: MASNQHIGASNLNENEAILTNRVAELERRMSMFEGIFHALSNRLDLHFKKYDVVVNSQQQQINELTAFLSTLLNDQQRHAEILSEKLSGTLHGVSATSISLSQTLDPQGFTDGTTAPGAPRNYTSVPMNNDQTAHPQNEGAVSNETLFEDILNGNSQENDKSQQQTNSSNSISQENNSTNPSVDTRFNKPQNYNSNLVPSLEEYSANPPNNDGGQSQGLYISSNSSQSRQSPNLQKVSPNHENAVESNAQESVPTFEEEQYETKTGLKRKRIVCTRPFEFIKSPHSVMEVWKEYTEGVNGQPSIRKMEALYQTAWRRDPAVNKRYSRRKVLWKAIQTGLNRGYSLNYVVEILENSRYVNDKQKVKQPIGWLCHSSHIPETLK
Test: PBM E-score (8-mer binding enrichment) (E-score (-0.5 to 0.5)); higher = stronger / more preferred TF binding
Settings: protein concentration: 200 nM; construct: GST-full length
Protocol: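 Universal 'all 10-mer' protein binding microarrays (Agilent AMADID 015681) probed with GST-tagged S. cerevisiae TFs (full-length or DBD) made by in vitro transcription/translation (PURExpress), about 100-200 nM. Bound TF was detected with fluorescent anti-GST. Each ungapped 8-mer (which stands for itself and its reverse complement) is scored by the PBM enrichment score (E-score), a modified Wilcoxon-Mann-Whitney statistic from -0.5 to +0.5, computed with the Universal PBM Analysis Suite. Scale: above 0.35 generally sequence-specific binding.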

Sequence | PBM E-score
GCATTTTA | 0.109
TAAGGAGA | -0.255
AGGTCCCA | -0.081
AATTAGTC | 0.272
GCCTTTCA | -0.179
GGAGGAGA | -0.179
AGTAAGCG | -0.082
GTCGATGA | -0.0803
CCACTTGC | -0.132
ATGACAAA | 0.433
CTGCGACC | -0.19
GTAGACAA | 0.309
GTAAAGTA | 0.0255
CGTGTCGA | 0.0442
CTCCTTTC | -0.214
TAAGTTAA | -0.0568
AAGCATTA | -0.0789
AATAGCTG | -0.128
CTTATCTA | 0.0318
GGGTTAGA | -0.178
CTACTAGA | -0.0895
AAATCTCC | -0.234
GCCTTCCA | -0.367
ATTGAACA | 0.124
CAGAAATA | 0.0248

Sequence | PBM E-score
CGGACAAA | 0.484
TACACTGA | 0.0723
GACATAGA | 0.36
CACACATA | 0.0356
TGCGGAAA | 0.0764
GCGATGAC | 0.0728
AACTAATA | 0.326
CGCAGACC | -0.123
CGTTGTTC | 0.0573
CTCGGTAC | 0.0483
ATTTGGAC | 0.366
CCTACCAA | 0.133
AGTTGTCA | 0.295
CGGACTGA | 0.0816
CGATGAGC | -0.17
CAACCAGC | -0.114
AGCTTTCC | -0.198
GACGCGAA | 0.0618
AATTGTCT | 0.406
GATTTGTA | 0.31
GTGGACGA | 0.18
AGCTGGAG | -0.251
AGTCCTAA | 0.297
GACATTGA | 0.386
CGGACAGA | 0.302

Sequence | PBM E-score
TAAGAAAA | 0.00824
GAATTGTA | 0.151
CATTGTAC | 0.0768
CGCTCTAC | -0.0195
AGATGACA | 0.157
AATTGTCA | 0.359
ACGCGCGC | 0.196
GCAAACCC | -0.225
GCTGCGCC | -0.192
AACGAGTC | -0.0621
GAGTGTGC | 0.0104
CGTCTCAA | 0.00785
GCCGCCTA | -0.173
ATGTCTTA | 0.423
AAGGACGA | 0.0414
AGTACATA | 0.221
AACAAGTA | -0.0396
AAATTTGA | 0.19
GTGTCCTA | 0.468
CATGTCAG | 0.208
ACATTCTG | 0.162
GCGTATCC | -0.037
AGGTCCGA | 0.132
AAAGTCGT | 0.223
ACCGACAA | 0.268

Sequence | PBM E-score
GCGCGATA | 0.119
TACAAGAA | 0.169
AACATAAC | 0.0281
CGAATGTC | 0.386
TAAGAGTA | 0.0785
ACTACGCA | -0.18
TGGACACA | 0.427
ACAAATGG | 0.345
GGATTGGA | 0.0131
CGTGGACC | -0.0578
ATGGACAG | 0.251
CACATTGA | 0.0276
GCCCAGAA | 0.0114
TAGCAGGA | 0.0461
ACTTGTCC | 0.467
CGTGGAAA | 0.0488
CCATTTTC | 0.136
ACGACCTA | -0.0056
ACATGTTC | 0.147
GGCCGAAC | -0.239
AGGTCCAA | -0.00743
CCCTCGAG | -0.11
CAGGTAGA | -0.142
CGACATCC | 0.0825
GTGCAACA | -0.164

Sequence | PBM E-score
ACATGTCT | 0.436
GGAGACCA | -0.0845
GTACGAAC | 0.311
ACTGGACT | 0.105
AGCTTAAT | -0.00074
TGGCCCAA | -0.0694
CCGTTGAA | 0.00808
AAGGGACT | 0.0205
TACACAAA | 0.205
ACTTCCAG | -0.219
AAACATAT | 0.258
AGGTCCGG | 0.041
ACACAATA | 0.15
AATAACTC | 0.00363
CGAATGAC | 0.258
GCGAGATA | 0.09
CTACAATA | 0.0926
CAGTTTAC | -0.0477
AGTTTGTC | 0.446
AAGGTCGT | -0.0332
AAGTACGA | 0.133
CGCGACAG | -0.00106
CCTAGCCA | -0.0603
CTAATGTA | 0.143
ACGCTGGG | -0.406

Sequence | PBM E-score
AGTCCTGC | 0.0243
CCCGACAA | 0.329
GGACCGGA | 0.113
CTAGTACA | 0.308
TATAGACA | 0.405
AGGGACAA | 0.487
CGTCCGGA | 0.331
ACGGACTC | 0.00234
ACGTCGCT | -0.211
ATACTAGA | 0.125
CTTTTGAC | 0.0513
AGAACAAG | 0.151
CTGGTACA | 0.329
AATTCCTC | -0.0412
GATGACTA | -0.0556
ATAAAATA | 0.183
ATCAGACC | -0.192
GATATGTA | 0.12
GAGACAAA | 0.442
CCCTTACC | -0.181
ACATTCGT | 0.0578
TCACTTCA | -0.0878
ATGTCGCC | 0.115
AAATGGAC | 0.338
CACGCTTA | 0.0573

Sequence | PBM E-score
CTTCCAGA | -0.0473
ATTGTCGC | 0.344
AACAAAGC | -0.00117
ACGGACAG | 0.175
ACTAGGAG | -0.201
AAGGCTAG | 0.0752
GATTGCTA | -0.0824
CAAATGTG | 0.229
CTCCTACA | -0.187
TGTAGACA | 0.261
AGACACAA | 0.332
ATGAGCAT | 0.017
GAGTGGCC | -0.224
ATGTGACG | -0.223
TGTCCGAA | 0.452
ACTGAAGA | 0.147
ATGAGACG | -0.109
GCCTACAA | -0.0308
AGCCAGAC | -0.072
TATATTAA | 0.232
GCACATAA | -0.0366
ATAGATCC | -0.0574
TGACAAAA | 0.402
CTTTGTTC | 0.0603
CGTCCCAA | 0.218

Sequence | PBM E-score
GTGTCCCA | 0.439
GGTGGACA | 0.325
ATAACGAT | -0.192
CCAAATGC | -0.0167
ATCGCGTA | -0.176
GACATACA | 0.414
CTGTCTTA | 0.181
ACAATTGT | 0.363
CCGATTGC | 0.104
AGATCGCT | -0.0127
CAGACAGA | 0.0672
TGTCCTAA | 0.487
CGCTATAC | -0.194
CTGTACAG | 0.0843
CACTTGTC | 0.408
CAGGACGC | 0.00853
TGGCTACA | 0.0201
AACATTGC | -0.162
GAGACCTC | -0.0881
ATATGTCA | 0.401
ATTGTCTC | 0.378
GTCCTAGA | 0.342
ACACCTAC | -0.04
CGAATCGA | 0.213
ATTCGAAA | 0.0661

Sequence | PBM E-score
CGTACCAA | 0.182
ATTGTACA | 0.242
GCGGGACC | -0.22
ATCCGACA | 0.128
ACAAATAC | 0.328
ATTCGGCC | 0.0205
CAATGTGC | -0.121
CCAGGACG | 0.109
AGGGGCAG | -0.13
GGGACCCA | -0.139
AACATGAT | 0.173
AAATTTGT | 0.363
TATATAAA | 0.253
AGACATCC | 0.328
AGGCACCC | -0.241
GAGTACTA | 0.198
TATTAATA | -0.134
CTATCGCA | -0.201
CTCCGGGA | -0.0499
